Test [1] in a line: ATG_AP_2_CIS: Attagene CIS-FACTORIAL HepG2 Assay for human Activator Protein 2 (AP-2) (AID 2282932). The settings on record: HepG2 AP-2 cis-reporter, Attagene transcription factor profiling; actives raise or lower the signal. A digest of the protocol:
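Transiently transfected HepG2 cells are exposed to chemical for 24 h. Reporter transcripts are then measured as fluorescence following RT-PCR and capillary separation, and gain- or loss-of-signal is fitted relative to DMSO.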

Test [2] has as its target Transcription factor E2F1 (Homo sapiens) (UniProt Q01094). Nature of the test: ATG_E2F_CIS: Attagene CIS-FACTORIAL HepG2 Assay for human E2F Transcription Factor 1 (AID 2282935). As to conditions: HepG2 Attagene cis-reporter, E2F reporter RNA transcripts; actives raise or lower the signal. A digest of the protocol: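 Fluorescent RT-PCR products, digested with HpaI for 2 h at 37 C, are separated by capillary electrophoresis. Source RNA comes from transfected HepG2 cultures treated for 24 h.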

Test [3] can be described thus: ATG_M_61_CIS: Attagene CIS-FACTORIAL HepG2 Assay for M61 Transcription Factor (Internal Marker) (AID 2282937). As to conditions: HepG2 Attagene CIS-FACTORIAL M61 internal marker reporter; actives raise or lower the signal. A digest of the protocol: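 Using transiently transfected HepG2 liver cells, reporter transcript levels were assessed 24 h post-dosing by RT-PCR and capillary electrophoresis. Changes in either direction were fitted relative to DMSO controls.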

A short description of test [4]: ATG_EGR_CIS: Attagene CIS-FACTORIAL HepG2 Assay for human Early Growth Response 1 (EGR1) (AID 2282938). The settings on record: HepG2 Attagene CIS-FACTORIAL EGR reporter mRNA; actives raise or lower the signal. A digest of the protocol: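 Fluorescent capillary-electrophoresis signal of reporter cDNA fragments serves as read-out. HepG2 cells bear transiently transfected cis-promoter reporter units and are exposed 24 h; gain- or loss-of-signal is fitted against DMSO.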

The target in test [5] is Hepatocyte nuclear factor 3-beta (Homo sapiens) (UniProt Q9Y261). Nature of the test: ATG_FoxA2_CIS: Attagene CIS-FACTORIAL HepG2 Assay for human Forkhead box A2 (FOXA2) (AID 2282942). As to conditions: HepG2 cis-reporter transcription factor activity, 24 h; actives raise or lower the signal. A digest of the protocol: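 Fluorescence signal of reporter cDNA fragments, separated by capillary electrophoresis, reflects endogenous transcription factor activity in transfected HepG2 after 24 h. Both increases and decreases fitted against DMSO.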

For test [6], the target named is Hypoxia-inducible factor 1-alpha (Homo sapiens) (UniProt Q16665). Briefly: ATG_HIF1a_CIS: Attagene CIS-FACTORIAL HepG2 Assay for human Hypoxia Inducible Factor 1 (HIF1A) (AID 2282951). The settings on record: HepG2 Attagene cis-factorial HIF1a reporter transcription; actives raise or lower the signal. A digest of the protocol:
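Endogenous-TF cis reporter readout, human HepG2 cells, 24 h incubation; mRNA detected via RT-PCR and capillary electrophoresis fluorescence; DMSO-normalised bidirectional fitting.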

Test [7] in a line: ATG_RORE_CIS: Attagene CIS-FACTORIAL HepG2 Assay for human RAR-related Orphan Receptor Element (RORE) (AID 2282959). The settings on record: HepG2 Attagene cis-factorial RORE reporter, mRNA; actives raise or lower the signal. A digest of the protocol:
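Measured here: transcript induction of a cis-regulated reporter in HepG2 cells transiently transfected via FuGene 6. After 24 h, RNA was processed by RT-PCR and fluorescent capillary electrophoresis; DMSO defined baseline activity.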

The nature of test [8]: ATG_TGFb_CIS: Attagene CIS-FACTORIAL HepG2 Assay for human Transforming Growth Factor (TGF) (AID 2282967). The settings on record: HepG2 Attagene CIS TGFb reporter, mRNA transcription; actives raise or lower the signal. A digest of the protocol:
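Readout: fluorescently labeled reporter cDNA fragments resolved by capillary electrophoresis after RT-PCR. Transfected HepG2 cells dosed for 24 h; endogenous TF activity at TGFB1-linked cis element; gain or loss fitted relative to DMSO.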

Test [9] in a line: ATG_VDRE_CIS: Attagene CIS-FACTORIAL HepG2 Assay for human Vitamin D Receptor Element (VDRE) (AID 2282968). The settings on record: HepG2 VDRE cis-reporter transcription, actives raise or lower the signal. A digest of the protocol: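 Measures endogenous factor activity through cis-element-driven reporter transcripts in transiently transfected HepG2. Cells are treated 24 h; reporter mRNA is quantified by RT-PCR and capillary electrophoresis; fitting is bidirectional.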

Test [10] addresses X-box-binding protein 1 (Homo sapiens) (UniProt P17861). Briefly: ATG_Xbp1_CIS: Attagene CIS-FACTORIAL HepG2 Assay for human X-box Binding Protein 1 (XBP1) (AID 2282972). The settings on record: HepG2 XBP1 cis-element reporter, Attagene multiplex; actives raise or lower the signal. A digest of the protocol:
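Human hepatoma HepG2, cis-element reporter system, 24 h treatment; mRNA quantified by RT-PCR/CE fluorescence; fit relative to DMSO.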

For test [11], the target named is Transcriptional activator Myb (Homo sapiens) (UniProt P10242). Nature of the test: ATG_Myb_CIS: Attagene CIS-FACTORIAL HepG2 Assay for human Myeloblastosis (Myb) Proto-Oncogene Transcription Factor (AID 2282986). The settings on record: HepG2 Attagene CIS-FACTORIAL Myb reporter transcription; actives raise or lower the signal. A digest of the protocol: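 Multiplexed cis-reporter system in HepG2: transient transfection, 24 h treatment, mRNA readout by RT-PCR and capillary electrophoresis. Both increases and decreases are scored versus DMSO negative control.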

Test [12] has as its target Nuclear respiratory factor 1 (Homo sapiens) (UniProt Q16656). Briefly: ATG_NRF1_CIS: Attagene CIS-FACTORIAL HepG2 Assay for human Nuclear Respiratory Factor 1 (NRF1) Orphan Gene (AID 2282987). The settings on record: HepG2 NRF1 cis-element reporter, Attagene multiplex; actives raise or lower the signal. A digest of the protocol: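 Endogenous factor activity was captured via cis-element-driven reporter transcripts in HepG2 cells. Following 24 h chemical treatment, transcripts were quantified by RT-PCR and capillary electrophoresis.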

The nature of test [13]: ATG_NFI_CIS: Attagene CIS-FACTORIAL HepG2 Assay for human Nuclear Factor I (NFI) (AID 2282989). As to conditions: HepG2 cis-regulatory reporter, NFI response element transcription; actives raise or lower the signal. A digest of the protocol:
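Read-out: reporter mRNA via RT-PCR plus capillary electrophoresis with fluorescence detection. Transiently transfected HepG2 (endogenous TF activity on cis promoters), 24 h compound exposure; gain or loss of signal fitted against DMSO.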

Test [14] addresses Myc proto-oncogene protein (Homo sapiens) (UniProt P01106). Briefly: ATG_Myc_CIS: Attagene CIS-FACTORIAL HepG2 Assay for human Myelocytomatosis (Myc) Proto-Oncogene Transcription Factor (AID 2282990). As to conditions: HepG2, Attagene cis-reporter transcription factor activity; actives raise or lower the signal. A digest of the protocol: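 After 24 h chemical treatment of HepG2 cells carrying multiplexed cis-regulated reporter constructs, reporter transcripts quantified by RT-PCR and capillary electrophoresis of fluorescent fragments. Gain or loss fitted against DMSO baseline.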

Test [15] deals with Cellular tumor antigen p53 (Homo sapiens) (UniProt P04637). Briefly: ATG_p53_CIS: Attagene CIS-FACTORIAL HepG2 Assay for human p53 Transcription Factor (AID 2282994). The settings on record: HepG2 p53 cis-element reporter, Attagene mRNA; actives raise or lower the signal. A digest of the protocol:
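Transiently transfected HepG2 (multiple cis reporter transcription units); exposure 24 h; reporter RNA via RT-PCR, 6-FAM extension, 2 h HpaI digest at 37 C, CE detection; DMSO baseline.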

Test [16] is described as follows: ATG_XTT_Cytotoxicity: Cytotoxicity Assessment in the Attagene TRANS-FACTORIAL HepG2 Assay (AID 2283584; active means hit-call score of the fitted dose curve at least 0.9, where 1 is the maximum). A digest of the protocol:
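HepG2 cells transiently transfected with GAL4-UAS multiple reporter units, dosed 24 h; cytotoxicity read by XTT as loss of signal versus DMSO baseline.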

In test [17] the target is Cellular tumor antigen p53 (Homo sapiens) (UniProt P04637). Briefly: TOX21_p53_BLA_p2_ratio: Tox21 HCT-116 p53 Agonism Beta-lactamase Assay, Ratio, Phase 2 (AID 2283592; active means hit-call score of the fitted dose curve at least 0.9, where 1 is the maximum). A digest of the protocol:
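First, HCT116 reporter cells settle for 5 h at 37C. Next, DMSO compound solutions are pinned in (217-fold dilution) and left 16 h. Finally, CCF4-AM substrate is loaded 2 h at room temperature and the 460/530 nm ratio read.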

Test [18] in a line: ATG_Ets_CIS: Attagene CIS-FACTORIAL HepG2 Assay for human Erythroblast Transformation Specific (ETS) (AID 2282941). As to conditions: HepG2 ETS cis-reporter transcription, actives raise or lower the signal. A digest of the protocol:
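Multiplexed reporter transcript profiling: HepG2, 24 h treatment, total RNA to cDNA, PCR, 6-FAM labelling, HpaI cut, capillary electrophoresis. Gain- or loss-of-signal fitted against DMSO.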

A short description of test [19]: ATG_FoxO_CIS: Attagene CIS-FACTORIAL HepG2 Assay for human Forkhead box O (FoxO) (AID 2282943). The settings on record: HepG2 Attagene cis-reporter, FoxO element, mRNA; actives raise or lower the signal. A digest of the protocol: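 Endogenous transcription factor activity read from multiplexed cis-promoter reporter transcripts in transiently transfected HepG2, 24 h after dosing. Reporter RNA measured via RT-PCR plus capillary electrophoresis of FAM-labeled products; gain or loss relative to DMSO.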

Test [20] deals with Nuclear receptor subfamily 1 group I member 2 (Homo sapiens) (UniProt O75469). Nature of the test: ATG_PXR_TRANS: Attagene TRANS-FACTORIAL HepG2 Assay for human Pregnane X Receptor (PXR) (AID 2283008; active means hit-call score of the fitted dose curve at least 0.9, where 1 is the maximum). A digest of the protocol:
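Transient HepG2 transfectants carrying multiplexed reporter transcription units; PXR activity read through a Gal4 chimera. 24 h exposure. RT-PCR/CE fluorescence; upward curve fit referenced to DMSO.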

Several values for one entry are separate records, joined by “and”; a condition that tells them apart may be missing. Identical values can stand only once. Results filed as inconclusive are left out. The source holds several records for some structures; these can differ, active in one and inactive in another. Activity calls are given as the source filed them. How the source made its calls, unless noted: active means hit-call score of the fitted dose curve at least 0.9, where 1 is the maximum; inactive means score below 0.9.

Chain of Nuclear receptor subfamily 1 group I member 2 (Homo sapiens) (O75469 whole entry, looked up, the tested form may be a part): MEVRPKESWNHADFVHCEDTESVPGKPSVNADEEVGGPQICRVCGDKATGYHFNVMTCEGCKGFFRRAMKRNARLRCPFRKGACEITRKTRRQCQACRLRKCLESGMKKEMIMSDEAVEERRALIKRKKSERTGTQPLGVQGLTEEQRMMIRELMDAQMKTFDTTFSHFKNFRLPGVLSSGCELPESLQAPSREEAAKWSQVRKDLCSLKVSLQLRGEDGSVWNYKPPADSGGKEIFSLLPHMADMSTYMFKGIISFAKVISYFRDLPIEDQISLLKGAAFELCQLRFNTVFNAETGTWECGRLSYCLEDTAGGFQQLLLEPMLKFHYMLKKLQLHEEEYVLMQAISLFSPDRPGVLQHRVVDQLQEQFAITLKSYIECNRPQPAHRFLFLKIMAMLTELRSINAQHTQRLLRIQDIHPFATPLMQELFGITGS
Chain of Cellular tumor antigen p53 (Homo sapiens) (P04637 whole entry, looked up): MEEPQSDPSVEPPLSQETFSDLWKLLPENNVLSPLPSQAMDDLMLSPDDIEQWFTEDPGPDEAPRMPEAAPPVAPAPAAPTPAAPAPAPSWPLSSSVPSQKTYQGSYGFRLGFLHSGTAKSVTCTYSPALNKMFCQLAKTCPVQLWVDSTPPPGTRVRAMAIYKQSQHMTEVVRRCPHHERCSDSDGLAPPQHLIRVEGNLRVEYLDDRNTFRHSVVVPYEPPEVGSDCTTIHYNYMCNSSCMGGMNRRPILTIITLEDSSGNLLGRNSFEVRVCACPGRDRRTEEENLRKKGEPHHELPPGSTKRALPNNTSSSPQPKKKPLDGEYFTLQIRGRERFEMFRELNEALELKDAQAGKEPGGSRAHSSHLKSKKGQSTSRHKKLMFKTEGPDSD
Chain of Transcriptional activator Myb (Homo sapiens) (P10242 whole entry, looked up): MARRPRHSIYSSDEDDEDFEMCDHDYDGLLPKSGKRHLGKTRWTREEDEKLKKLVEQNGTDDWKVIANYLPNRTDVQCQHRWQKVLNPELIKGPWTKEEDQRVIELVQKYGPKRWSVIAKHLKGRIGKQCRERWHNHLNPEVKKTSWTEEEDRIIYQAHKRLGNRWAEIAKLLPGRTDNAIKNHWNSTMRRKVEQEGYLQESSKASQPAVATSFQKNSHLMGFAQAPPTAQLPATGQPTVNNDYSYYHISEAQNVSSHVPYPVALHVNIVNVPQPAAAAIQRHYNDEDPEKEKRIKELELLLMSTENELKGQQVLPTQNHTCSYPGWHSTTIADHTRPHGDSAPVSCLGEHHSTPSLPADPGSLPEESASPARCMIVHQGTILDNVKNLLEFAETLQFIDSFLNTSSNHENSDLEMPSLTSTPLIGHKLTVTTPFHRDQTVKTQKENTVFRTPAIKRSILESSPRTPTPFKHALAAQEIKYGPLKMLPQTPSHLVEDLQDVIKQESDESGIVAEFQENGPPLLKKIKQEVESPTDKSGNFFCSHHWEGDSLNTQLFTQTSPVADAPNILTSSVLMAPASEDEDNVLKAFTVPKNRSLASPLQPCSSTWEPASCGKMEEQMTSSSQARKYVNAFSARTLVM
Chain of X-box-binding protein 1 (Homo sapiens) (P17861 whole entry, looked up): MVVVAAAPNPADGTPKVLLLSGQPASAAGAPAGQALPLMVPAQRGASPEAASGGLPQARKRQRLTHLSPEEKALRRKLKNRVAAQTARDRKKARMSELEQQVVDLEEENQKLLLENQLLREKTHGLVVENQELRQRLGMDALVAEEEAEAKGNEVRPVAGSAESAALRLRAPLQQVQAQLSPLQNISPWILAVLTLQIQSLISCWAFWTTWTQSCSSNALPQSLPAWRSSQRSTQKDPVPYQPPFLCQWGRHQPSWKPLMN
Chain of Nuclear respiratory factor 1 (Homo sapiens) (Q16656 whole entry, looked up): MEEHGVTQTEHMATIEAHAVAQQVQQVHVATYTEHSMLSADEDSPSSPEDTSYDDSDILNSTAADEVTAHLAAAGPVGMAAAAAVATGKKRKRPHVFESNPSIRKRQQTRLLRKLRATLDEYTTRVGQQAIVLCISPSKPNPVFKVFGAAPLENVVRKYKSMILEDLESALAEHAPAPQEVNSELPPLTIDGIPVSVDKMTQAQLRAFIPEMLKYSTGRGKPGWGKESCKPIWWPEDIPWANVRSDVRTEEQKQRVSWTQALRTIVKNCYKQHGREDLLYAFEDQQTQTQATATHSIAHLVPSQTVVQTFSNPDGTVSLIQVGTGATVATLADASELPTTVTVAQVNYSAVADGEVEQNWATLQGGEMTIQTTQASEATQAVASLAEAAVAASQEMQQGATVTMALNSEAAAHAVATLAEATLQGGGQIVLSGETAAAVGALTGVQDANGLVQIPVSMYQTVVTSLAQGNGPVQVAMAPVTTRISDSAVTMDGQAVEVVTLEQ
Chain of Myc proto-oncogene protein (Homo sapiens) (P01106 whole entry, looked up, the tested form may be a part): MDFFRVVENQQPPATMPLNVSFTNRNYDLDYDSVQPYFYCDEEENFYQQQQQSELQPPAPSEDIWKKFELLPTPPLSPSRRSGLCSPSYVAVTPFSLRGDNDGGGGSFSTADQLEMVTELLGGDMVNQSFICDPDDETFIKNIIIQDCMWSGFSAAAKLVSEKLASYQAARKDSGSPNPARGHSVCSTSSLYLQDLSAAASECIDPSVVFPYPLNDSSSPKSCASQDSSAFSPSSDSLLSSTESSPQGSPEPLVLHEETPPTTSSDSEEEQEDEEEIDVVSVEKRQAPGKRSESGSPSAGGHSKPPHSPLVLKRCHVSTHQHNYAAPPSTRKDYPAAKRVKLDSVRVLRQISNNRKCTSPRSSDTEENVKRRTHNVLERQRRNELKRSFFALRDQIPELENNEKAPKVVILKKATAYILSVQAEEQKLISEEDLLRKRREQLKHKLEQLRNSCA
Chain of Hypoxia-inducible factor 1-alpha (Homo sapiens) (Q16665 whole entry, looked up): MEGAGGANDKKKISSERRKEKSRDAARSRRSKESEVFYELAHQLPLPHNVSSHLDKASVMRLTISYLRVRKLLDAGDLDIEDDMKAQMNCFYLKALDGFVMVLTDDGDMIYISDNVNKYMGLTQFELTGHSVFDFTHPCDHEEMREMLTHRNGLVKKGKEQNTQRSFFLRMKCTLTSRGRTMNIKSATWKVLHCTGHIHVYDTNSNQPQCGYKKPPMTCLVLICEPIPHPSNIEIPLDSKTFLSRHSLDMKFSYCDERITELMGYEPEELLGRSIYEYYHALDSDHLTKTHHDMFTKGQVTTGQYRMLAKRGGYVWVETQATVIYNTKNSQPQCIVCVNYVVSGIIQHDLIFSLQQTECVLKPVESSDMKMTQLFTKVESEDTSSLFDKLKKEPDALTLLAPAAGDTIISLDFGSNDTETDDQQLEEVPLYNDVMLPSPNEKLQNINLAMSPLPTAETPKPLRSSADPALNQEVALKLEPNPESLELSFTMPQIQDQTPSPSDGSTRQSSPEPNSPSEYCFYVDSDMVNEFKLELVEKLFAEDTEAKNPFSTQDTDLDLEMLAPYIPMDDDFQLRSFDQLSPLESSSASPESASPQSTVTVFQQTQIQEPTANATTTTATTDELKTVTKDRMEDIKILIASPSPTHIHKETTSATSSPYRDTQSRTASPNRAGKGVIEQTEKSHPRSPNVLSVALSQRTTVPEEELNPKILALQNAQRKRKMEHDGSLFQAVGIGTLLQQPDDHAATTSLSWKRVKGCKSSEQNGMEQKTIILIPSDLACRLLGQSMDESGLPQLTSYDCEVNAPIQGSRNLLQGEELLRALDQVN
Chain of Hepatocyte nuclear factor 3-beta (Homo sapiens) (Q9Y261 whole entry, looked up, the tested form may be a part): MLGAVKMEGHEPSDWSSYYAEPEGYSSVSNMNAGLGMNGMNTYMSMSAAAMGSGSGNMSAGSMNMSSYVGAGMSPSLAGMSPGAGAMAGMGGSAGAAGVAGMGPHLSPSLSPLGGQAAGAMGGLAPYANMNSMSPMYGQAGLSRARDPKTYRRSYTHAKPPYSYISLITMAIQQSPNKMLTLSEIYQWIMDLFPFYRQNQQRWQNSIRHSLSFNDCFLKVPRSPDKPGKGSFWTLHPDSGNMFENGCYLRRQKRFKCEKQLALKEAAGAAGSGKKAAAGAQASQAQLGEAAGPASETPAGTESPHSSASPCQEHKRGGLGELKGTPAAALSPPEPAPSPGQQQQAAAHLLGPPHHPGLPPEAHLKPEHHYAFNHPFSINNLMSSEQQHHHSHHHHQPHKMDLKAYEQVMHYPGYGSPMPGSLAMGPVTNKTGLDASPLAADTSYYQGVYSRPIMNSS
Chain of Transcription factor E2F1 (Homo sapiens) (Q01094 whole entry, looked up): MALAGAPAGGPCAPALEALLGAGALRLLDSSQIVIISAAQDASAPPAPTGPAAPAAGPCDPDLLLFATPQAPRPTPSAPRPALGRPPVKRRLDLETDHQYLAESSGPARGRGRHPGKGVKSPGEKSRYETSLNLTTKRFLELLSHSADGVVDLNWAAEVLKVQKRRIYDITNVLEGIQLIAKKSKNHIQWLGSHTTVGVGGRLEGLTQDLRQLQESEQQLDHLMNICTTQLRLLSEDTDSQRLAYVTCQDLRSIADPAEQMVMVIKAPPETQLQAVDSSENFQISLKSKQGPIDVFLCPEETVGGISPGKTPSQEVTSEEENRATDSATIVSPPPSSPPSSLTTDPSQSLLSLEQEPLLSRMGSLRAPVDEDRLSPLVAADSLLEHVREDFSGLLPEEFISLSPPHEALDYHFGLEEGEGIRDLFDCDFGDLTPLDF

As to `NCc1ccccc1`, the outcome in [1], in test [2], in test [3], in test [4], in [5] and in test [6] was inactive. Besides, the compound was called inactive in test [7], in [8], in test [9], in test [10], in [11] and in test [12]. The result in test [13], in test [14], in test [15], in test [16] and in [17] was inactive.
In the case of `c1cc[c]([Bi]([c]2ccccc2)[c]2ccccc2)cc1`, the outcome in test [1], in test [3], in test [4], in test [18], in [5] and in test [19] was inactive. The compound was classed as inactive in test [6], in test [7], in test [9], in test [11], in [12] and in [13]. The call in test [14] and in test [16] was inactive. The AC50 in [8] is 40.4 µM (active); in test [20], 2.73 µM (active).
As for `CCCCCC[C@@H](O)C/C=C\CCCCCCCC(=O)O`, the compound was called inactive in test [1], in test [4], in [18], in test [6], in test [9] and in [14]. In addition, the compound was called inactive in [15], in [20], in test [16] and in test [17]. In addition, the AC50 in test [2] is 177 µM (active); in test [5], 172 µM (active); in [19], 156 µM (active); in test [7], 100 µM (active); in test [8] it was 115 µM (active); in test [11] it was 123 µM (active). For the same compound, the AC50 in test [12] is 139 µM (active); in test [13] it was 153 µM (active); in test [17] it was 68.9 µM (active).
Take `COc1cccc(OC)c1C(=O)O`: the result in test [1], in [2], in [4], in test [5], in [19] and in test [6] was inactive. The compound was called inactive in [7], in test [8], in test [9], in [10], in test [11] and in test [12]. Besides, the compound was classed as inactive in test [13], in test [14], in test [15], in [16] and in test [17].
As to `CCOc1ccc2c(c1)C(C)CC(C)(C)N2` (configuration not stated), the call in test [2], in [3], in [18], in test [5], in test [19] and in test [6] was inactive. Further, the compound was called inactive in test [7], in test [8], in test [10], in test [11], in test [12] and in test [13]. Further, the result in [14] and in [16] was inactive. The AC50 in [9] was 34 µM (active); in test [20], 3.63 µM (active).
As to `CCCc1c(OCCCCc2nn[nH]n2)ccc(C(C)=O)c1O`, the compound was classed as inactive in test [1], in test [2], in test [18], in test [5], in [19] and in test [8]. In addition, the compound was classed as inactive in test [9], in [10], in test [11], in test [12], in [13] and in test [14]. The outcome in test [15], in [20] and in test [16] was inactive. Moreover, the AC50 in test [7] was 33.2 µM (active); in test [17] it was 73.1 µM (active) and 19.2 µM (active).

For orientation: AC50 means the midpoint of the concentration-response curve, whichever way the signal moves.

Source of the values: PubChem BioAssay (EPA / NIEHS).
